Measurements: PubChem BioAssay (NCATS)
Several values for one entry are separate records, joined by “and”; a condition that tells them apart may be missing. Equal values may be shown once. Inconclusive results are not listed. A call without a number means that no potency is given here. Some structures have more than one record in an assay (separate samples or runs), and their calls can disagree. Activity calls are given as the source filed them. The call rests on the fitted dose curve; in most records, active means well fitted inhibition curve with a large enough effect; inconclusive means small, poorly fitted or top-dose-only effect; inactive means flat fitted curve, though single readings scatter.

assay: P-glycoprotein substrates identified in KB-8-5-11 adenocarcinoma cell line, qHTS therapeutic library screen (AID 1346987); conditions: KB-8-5-11 (P-gp overexpressing) viability, CellTiter-Glo, 72 h; series mostly up to 44.5 µM; further: nearly all actives have a fitted effect of over 65% in size
Description: The ATP-binding cassette transporters P-glycoprotein (P-gp) is known to limit brain penetration of many chemotherapy drugs. […] As such, we developed a high-throughput screen (HTS) to identify substrates of P-gp from a series of chemical libraries including the National Center for Advancing Translational Sciences Pharmaceutical Collection NPC, 2,816 compounds), testing a total of 10,804 compounds, most of which have known mechanisms of action. We used the CellTiter-Glo viability assay to test library compounds against the parental KB-3-1 human cervical adenocarcinoma cell line and the colchicine-selected sub-line KB-8-5-11 that over-expresses P-gp. KB-8-5-11 cells were also tested in the presence of a P-gp inhibitor (tariquidar) to assess reversability of transporter-mediated resistance. Of the tested compounds, a total of 90 P-gp substrates were identified including 55 newly identified P-gp substrates. Substrates were confirmed using an orthogonal killing assay against HEK-293 cells transfected with P-gp. As exemplars, we confirmed that […] (cyclin-dependent kinase inhibitor); AT9283, (Janus kinase 2/3 inhibitor); ispinesib (kinesin spindle protein inhibitor); gedatolisib (PKI-587, phosphoinositide 3-kinase/mammalian target of rampamycin inhibitor); GSK-690693 (AKT inhibitor); and KW-2478 (heat shock protein 90 inhibitor) were substrates , and direct ATPase stimulation was assessed. ABCG2 was also found to confer high levels of resistance to AT9283, GSK-690693 and gedatolisib, while ispinesib, AT7519 and KW-2478 were weaker substrates.
The HeLa derivative cell line, KB-3-1, and its colchicine-selected, P-gp-overexpressing subline, KB-8-5-11 were maintained in DMEM with 10% FCS and Pen/Strep with glutamine at 37 degree C in 5% CO2. For KB-8-5-11 cells, colchicine was added to the medium at a concentration of 100 ng/mL. HEK-293 cells transfected with empty vector (pcDNA) or vector containing human ABCB1 (MDR-19) or ABCG2 (R-5) have been described previously (Robey, Lin, Qiu, Chan & Bates, 2011) and were maintained in EMEM supplemented with 10% FCS, Pen/Strep and glutamine with 2 mg/ml G418 to select for the expression of the transporter. Cultures were confirmed to be free of mycoplasma infection using the MycoAlert Mycoplasma Detection Kit (Lonza, Walkersville, MD). For the screen, assay medium was identical to culture medium except for KB-8-5-11 where colchicine was excluded from the medium.
All cell lines were plated into 1536-well plates at 500 cells/well in 5 uL media. Compounds were then pinned in dose-response using a 1536-head pin tool (Kalypsis, San Diego, CA) and plates were incubated at 37 degree C in 5% CO2 for an additional 72 h. CellTiter-Glo reagent (Promega) was dispensed into the wells, incubated for 5 min and luminescence was read on a ViewLux instrument (Perkin-Elmer). Cytotoxic compounds were defined as those that yielded a curve class of -1.1, -1.2, -2.1, -2.2, -2.3, or -2.4, a maximum response of >50% and an AC50 of < 10 uM. Cherry-picked hits from screening analysis were tested with both the KB pair of cell lines, and the pcDNA (empty vector control) and MDR-19 (P-gp overexpressing) pair were tested, in the absence and presence of tariquidar.
Potency means the concentration at half of the fitted maximal effect.

Row | SMILES | Potency
1 | COc1cc(Nc2ncc3c(n2)-c2ccc(Cl)cc2C(c2c(F)cccc2OC)=NC3)ccc1C(=O)O | 83.3 nM (active)
2 | NNCCc1ccccc1 | inactive
3 | NS(=O)(=O)c1cc2c(cc1Cl)NC=NS2(=O)=O | inactive
4 | COc1ccc2c3n(c(=NC(=O)c4cccnc4)nc2c1OC)CCN3 | 651 nM (active)
5 | COc1ccc2nc(S(=O)Cc3ncc(C)c(OC)c3C)[nH]c2c1 (stereo not given) | inactive
6 | CNC(=O)c1ccc(C)c(-n2c(C)cc(OCc3ccc(F)cc3F)c(Br)c2=O)c1 | inactive
7 | CCCc1nc2c(C)cc(-c3nc4ccccc4n3C)cc2n1Cc1ccc(-c2ccccc2C(=O)O)cc1 | inactive
8 | CC1(C)CNc2cc(NC(=O)c3cccnc3NCc3ccncc3)ccc21 | inactive
9 | NC(N)=NC(=O)c1nc(Cl)c(N)nc1N | 25900 nM (active)
10 | COc1ccccc1-c1cccc(-c2c(O)c3cc(C#N)c(Cl)cc3[nH]c2=O)c1 | inactive
11 | Cn1c(=O)c(F)c(Nc2ccc(I)cc2F)c2c(=O)n(C[C@@H](O)CO)cnc21 | inactive
12 | NC(=O)c1ccc(-c2nc(-c3ccc4c(c3)OCCO4)c(-c3ccccn3)[nH]2)cc1 | inactive
13 | CCN(c1ccccc1)c1cc(NC)[n+](C)c(C)n1 | inactive
14 | COc1cc(F)c(F)c(Nc2ccc(I)cc2F)c1NS(=O)(=O)C1(C[C@H](O)CO)CC1 | inactive
15 | CC(C)(Sc1ccc(CCN(CCCCC2CCCCC2)C(=O)NC2CCCCC2)cc1)C(=O)O | inactive
16 | COc1ccc(COc2cc3oc(=O)c4cc(C(C)O)ccc4c3cc2OC)cc1 (stereo not given) | 8.33 µM (active) and 3.66 µM (active)
17 | O=c1[nH]c(-c2ccc(C(F)(F)F)cc2)nc2c1CSCC2 | inactive
18 | Cc1ccc(N(CC2=NCCN2)c2cccc(O)c2)cc1 | inactive
19 | CNCc1ccc(-c2[nH]c3cc(F)cc4c3c2CCNC4=O)cc1 | inactive
20 | Cc1[nH]c(=O)c(C#N)cc1-c1ccncc1 | inactive

Row | SMILES | Potency
21 | Cc1cc2c(C(C)C)c(O)c(O)c(C=O)c2c(O)c1-c1c(C)cc2c(C(C)C)c(O)c(O)c(C=O)c2c1O | 11800 nM (active)
22 | CN[C@@H](C)C(=O)N[C@H]1CCCC[C@H]2CC[C@@H](C(=O)N[C@@H](c3ccccc3)c3cn(CCCCc4ccc(CCCCn5cc([C@@H](NC(=O)[C@@H]6CC[C@@H]7CCCC[C@H](NC(=O)[C@H](C)NC)C(=O)N76)c6ccccc6)nn5)cc4)nn3)N2C1=O | inactive
23 | CCOC(=O)C1=C[C@]2(CC)CCCN3CCc4c(n1c1ccccc41)[C@@H]32 | 26400 nM (active)
24 | Cc1cn[nH]c1 | inactive
25 | NC(=O)c1ccc(I)c([N+](=O)[O-])c1 | inactive
26 | O=c1ncn2nc(Sc3ccc(F)cc3F)ccc2c1-c1c(Cl)cccc1Cl | inactive
27 | Cn1cc(-c2ccc3nnc(C(F)(F)c4ccc5ncccc5c4)n3n2)cn1 | inactive
28 | Cc1cc(Nc2nc(N[C@@H](C)c3ncc(F)cn3)ncc2Cl)n[nH]1 | 16.6 µM (active) and 1.03 µM (active)
29 | O=C(O)CCc1ccc(NCc2cccc(Oc3ccccc3)c2)cc1 | inactive
30 | Cn1cnc2c(F)c(Nc3ccc(Br)cc3Cl)c(C(=O)NOCCO)cc21 | inactive
31 | O=S(=O)(N=Cc1c(O)ccc2ccccc12)c1cccs1 | inactive
32 | O=C(NOC[C@H](O)CO)c1ccc(F)c(F)c1Nc1ccc(I)cc1F | inactive
33 | CC(C=CC1=C(C)CCCC1(C)C)=CC=CC(C)=CC(=O)O | inactive
34 | O=C(O)[C@@H](c1ccc(OCc2ccc3ccccc3n2)cc1)C1CCCC1 | inactive
35 | CC(C)OC(=O)C1=CN(C(=O)c2ccc(F)c(F)c2)CC(C)(C)c2c1[nH]c1ccccc21 | inactive
36 | Cc1c(C)c2c(c(C)c1O)CCC(C)(COc1ccc(CC3SC(=O)NC3=O)cc1)O2 (stereo not given) | inactive
37 | C[C@H](NC(=O)Cc1cc(F)cc(F)c1)C(=O)N[C@@H]1C(=O)N(C)c2ccccc2-c2ccccc21 | inactive
38 | CNC[C@H](O)c1cccc(O)c1 | inactive
39 | Cc1ccnc(NS(=O)(=O)c2ccc(NC(=O)Nc3ccc(S(=O)(=O)Nc4nccc(C)n4)cc3)cc2)n1 | 14.8 µM (active) and inactive
40 | COc1ccc(-c2ccc3c(N4CCOC[C@H]4C)nc(N4CCOC[C@H]4C)nc3n2)cc1CO | 13.2 nM (active)
